Assay results taken from PubChem BioAssay AID1851 (National Center for Advancing Translational Sciences (NCATS), 2009).
Among all 16,000 compounds or so, about 5,800 (36%) were called active. About 23% were inconclusive and are not listed. Calls follow the shape of the dose curve; as a rule, active = well fitted curve in the direction sought with a large enough effect; inconclusive = small, poorly fitted or top-dose-only effect, or effect the other way; inactive = no such curve, though single readings can be large or run the other way. The list shows a part of the results.

These compounds were tested against Cytochrome P450 2C19 (Homo sapiens) (UniProt P33261) (assay: Cytochrome panel assay with activity outcomes). Settings: recombinant CYP, pro-luciferin dealkylation, luminescence, p450-cyp2c19; series mostly up to 57.1 µM; activity, negative = inhibition: at the top concentration.
% is scaled to controls: 0 for no effect and ±100 for the full control effect.

Cytochrome P450 2C19 (Homo sapiens), sequence (P33261 whole entry, looked up): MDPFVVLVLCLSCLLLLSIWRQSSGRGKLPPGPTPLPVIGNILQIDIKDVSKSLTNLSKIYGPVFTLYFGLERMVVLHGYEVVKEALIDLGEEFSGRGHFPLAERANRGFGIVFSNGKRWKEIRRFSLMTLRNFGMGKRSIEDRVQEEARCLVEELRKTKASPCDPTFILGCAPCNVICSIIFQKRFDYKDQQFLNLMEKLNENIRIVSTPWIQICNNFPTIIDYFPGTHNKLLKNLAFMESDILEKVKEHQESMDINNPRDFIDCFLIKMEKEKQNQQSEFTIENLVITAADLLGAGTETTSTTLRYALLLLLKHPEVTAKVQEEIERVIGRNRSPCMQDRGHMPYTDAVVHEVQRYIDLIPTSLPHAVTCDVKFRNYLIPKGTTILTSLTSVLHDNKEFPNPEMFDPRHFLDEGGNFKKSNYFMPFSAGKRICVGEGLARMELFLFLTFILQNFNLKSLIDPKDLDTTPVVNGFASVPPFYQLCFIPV

AC50, inactive:
CN(C)C(=O)c1ccc(-c2cncnc2NCCN2CCOCC2)cc1

AC50, active:
CCOC(=O)c1nnn(-c2nonc2N)c1-c1ccccc1 2.82 µM
Nc1nc(Cl)cc(N2CCC(c3cc(-c4ccc(Cl)cc4Cl)n[nH]3)CC2)n1 3.98 µM
O=C(Cc1ccc(Cl)cc1)Nc1cccc(-c2nnc(-c3ccco3)o2)c1 0.0158 µM
Cc1nn(-c2nc3ccccc3[nH]2)c(N)c1-c1ccc(Cl)cc1 4.47 µM
Cc1ccc(SCCNC(=O)c2ccccc2)cc1 6.31 µM
Cc1nc2c(C(=O)N3CCOCC3)cnn2c(C)c1Cc1ccc(Cl)cc1 2.24 µM
Cc1nc2c(O)cccc2c(=O)[nH]1 0.398 µM
CC(C)c1nnc(-c2ccc(Cl)cc2)c(N(C)C)n1 2.51 µM
CCC(=O)N(C)/C=C1\Sc2ccccc2C1=O 20 µM
Cc1nc2sccc2c(=O)n1-c1cccc(Cl)c1 0.794 µM
CN(C)c1ccc(NC(=O)CSc2nc(N)c(C(=O)Nc3ccc(N(C)C)cc3)s2)cc1 11.2 µM
O=C(COC(=O)c1cccnc1)c1ccc(Cl)c(Cl)c1 2.24 µM
COc1ccc(C(=O)C(OC(=O)CNC(=O)c2ccco2)c2ccccc2)cc1 (configuration not stated) 10 µM
CC(C)C1NC(=S)N(Cc2ccccc2)C1=O (configuration not stated) 2 µM
CC(=O)N1CCN(C(=O)CC2OC(=O)c3ccccc32)CC1 (configuration not stated) 1.78 µM
C(/C=C\c1ccccc1)=Nc1ccc2c(c1)Cc1ccccc1-2 3.98 µM
O=C(CN1CCN(c2ncccn2)CC1)NCCC1=CCCCC1 4.47 µM
Cc1ccc([C@@H](O)c2cnc(C)n2Cc2ccccc2)cc1 1.26 µM
O=S(Cc1cc(Oc2ccccc2)nc(-c2ccccc2)n1)c1ccccc1 (configuration not stated) 2.82 µM
O=C1C2Sc3[nH]c(=O)sc3C(c3ccccc3)C2C(=O)N1c1ccccc1 (configuration not stated) 2.24 µM
COC(=O)C1=C(C)OC(N)=C(C#N)C1C1CCCCC1 (configuration not stated) 0.562 µM
CC(C)CCNC(=S)NC1CCCC1 10 µM
O=C(NCCNc1ccc([N+](=O)[O-])cc1)c1ccccc1Br 7.94 µM
CN(C)c1ccc(-c2cncnc2NCc2cccs2)cc1 0.631 µM
Cc1ccc(-c2csc(C(C#N)=C3CCCC3)n2)cc1 2.24 µM
COc1ccc(CN2C(=O)c3ccccc3C(/C=N\OCc3ccc(F)cc3)C2=O)cc1 (configuration not stated) 2.51 µM
CCOC(=O)CSc1cc(CS(=O)c2ccc(Cl)cc2)nc(-c2ccccc2)n1 (configuration not stated) 0.126 µM
CC(C)CC1CC(=O)OC1(C)C(=O)CSc1nc2ccccc2s1 (configuration not stated) 7.94 µM
COc1ccc(-c2cc(C(F)F)nc(-n3nc(C)cc3C)n2)cc1 28.2 µM
Cc1[nH]c2ccccc2c1CCNC(=O)c1ccc2c(c1[N+](=O)[O-])C(=O)c1ccccc1C2=O 1.26 µM
Clc1ccccc1CNCC1CCC(CNCc2ccccc2Cl)CC1 (configuration not stated) 0.794 µM
CC1CC2(CCCCC2)N2C(=O)C(=O)c3cccc1c32 (configuration not stated) 2.82 µM
COC(=O)[C@@]1(Cc2ccc(F)cc2)[C@H]2c3cc(C(=O)N(C)C)n(Cc4ccc(C)o4)c3C[C@H]2CN1C(=O)c1ccccc1 15.8 µM

activity, negative = inhibition, inactive:
Cc1c(NC(=O)Cn2ccc([N+](=O)[O-])n2)c(=O)n(-c2ccccc2)n1C -13.2%
C[C@H](Oc1ccccc1)C(=O)N[C@@H]1C(=O)N2[C@@H]1SC(C)(C)[C@@H]2C(=O)O 28.6% [at 25.6 µM]
CCN1CCCC1CNC(=O)CCNC(=O)c1cc(OC)c(OC)c(OC)c1 (configuration not stated) 1.37%
Cc1ccc(NC(=O)/C(=C/c2cccc([N+](=O)[O-])c2)NC(=O)C2CCCCC2)c(C)c1 -19.8%
C[C@H]1/C=C\CC(=O)OC[C@H](C)C(=O)N2CCC[C@@H]2C(=O)OC1 -9.53% [at 11.4 µM]
CCCCN(CCCC)CCCOC(=O)c1ccc(N)cc1 -26.5% [at 25.6 µM]
CN1CCN(c2ncc3nc(-c4cccs4)c(=O)n(CCc4ccccc4)c3n2)CC1 -23.1%
Cn1c(=O)cc(OCC(=O)NCc2cccnc2)c2ccccc21 -27.8%
COc1ncc2nc(C)c(=O)n(C3CC3)c2n1 -11.7%
CC[C@H]1CC[C@H]2[C@@H]3CC=C4C[C@H](OC(C)=O)[C@@H](N)C[C@@]4(C)[C@H]3CC[C@@]12C 22.6% [at 11.4 µM]
O=C(c1cnccn1)N1CCC2(CC1)CCN(c1ccccn1)CC2 -16.2%
Cn1cccc1C(=O)N1CCC2(CCCN(Cc3ccc(C#N)cc3)C2)CC1 -32.2%
Cc1nc2cnc(Nc3ccccc3)nc2n(C)c1=O -7.31%
CCOC(=O)NC(NC(=O)OCC)C(=O)c1ccc(F)cc1 -29.8%
N#Cc1cccc(NC(=O)N2CC[C@@]3(CCCNC3)C2)c1 -30.4%
c1cncc(-c2cncnc2-n2ccnc2)c1 -34.8%
O=c1[nH]c2cc(Cl)ccc2c(O)c1-c1ccc(Oc2ccccc2)cc1 10.8%
CC1=NN(c2ccccc2)C(=O)/C1=C\N1CC(C)OC(C)C1 (configuration not stated) 19.4%
CSc1nc(N)c2ncn([C@H]3O[C@H](COP(=O)(O)OP(=O)(O)O)[C@@H](O)[C@@H]3O)c2n1 -16.9%
CCCCN(C)Cc1c(C)[nH]c2ccc(Cl)cc2c1=O -27.8%
COc1ccc(-c2nc3cnc(N4CCN(C)CC4)nc3n(CCC#N)c2=O)cc1 -0.278%
C=CCOc1ccc(CNC(C)(C)CO)cc1OCC 68%
C=CCOc1ccc(CNC(C)(C)CO)cc1OC 23.4%
CC(C)CC(=O)N1CCC(O)(CS(=O)(=O)Cc2ccc(Cl)cc2)CC1 -5.81%
CC(C)(C)C(=O)N1CCC(O)(CS(=O)(=O)Cc2ccc(Cl)cc2)CC1 -29.6%
COCCn1c(=O)c(C)nc2cnc(N3CCN(C)CC3)nc21 5.94%
COc1ccc(CO/N=C/c2c(C)[nH]c(=O)[nH]c2=O)cc1 -20%
COc1ccc(-c2nc(N)c3ncn([C@H]4O[C@@H](CO)[C@@H](O)[C@@H]4O)c3n2)cc1 31.6% [at 11.4 µM]
CCCc1nn2c(=O)c(C(c3ccc(C)cc3)c3c(O)nc4sc(CCC)nn4c3=O)c(O)nc2s1 -17.5%
CSc1nc(C)cc(Nc2ccc(O)c(CN3CCOCC3)c2)n1 52.5% [at 11.4 µM]
C/C(CCN1CCCc2nc(C)c(C)cc21)=N\OC[C@@H](C)[C@H](OCc1ccccc1)C(C)C -29.2% [at 11.4 µM]
CC(=O)OC[C@@H]1O[C@@H](O/N=C2/C[C@@H](O)[C@@H](O)[C@@H]3[C@@H]4C(=O)N([C@@H](C)c5ccccc5)C(=O)[C@H]4CC[C@@H]23)[C@H](OC(C)=O)[C@H](OC(C)=O)[C@@H]1OC(C)=O 23% [at 11.4 µM]
O=S(=O)(O)c1ccc(-c2nnc(-c3ccccn3)nc2-c2ccc(S(=O)(=O)O)o2)o1 -6.8% [at 11.4 µM]
